Screening data from PubChem.
BAZ2B block – blocks human BAZ2B | AlphaScreen BAZ2B-H3K14Ac peptide displacement | Potency, µM (top dose mostly 114 µM), inactives show at the top dose activity change, negative = inhibition, hits mostly inhibitors | 4.4% of 360,000 active; note: potency is the fitted concentration of half-maximal effect; % is set by controls: 0 for no effect and ±100 for the full control effect; nearly all actives have a fitted effect of over 60% in size
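In this displacement format the biotinylated H3(5-23) peptide acetylated at Lys14 serves as ligand at 50 nM, with BAZ2B at 50 nM in PBS pH 7.4 containing 0.01% Tween-20. Donor and acceptor beads are 10 ug/mL final.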
HP1b chromo inh – blocks HP1-beta chromodomain binding to methylated histone tails; P83916; AlphaScreen HP1-beta / biotin-H3K9me3 peptide binding; Potency, µM (doses to about 114 µM), without a hit: at the top dose activity change, negative = inhibition, hits mostly inhibitors; 0.56% of 390,000 active; note: potency is the fitted concentration of half-maximal effect; nearly all actives have a fitted effect of over 70% in size
Target sequence (P83916 whole entry, looked up): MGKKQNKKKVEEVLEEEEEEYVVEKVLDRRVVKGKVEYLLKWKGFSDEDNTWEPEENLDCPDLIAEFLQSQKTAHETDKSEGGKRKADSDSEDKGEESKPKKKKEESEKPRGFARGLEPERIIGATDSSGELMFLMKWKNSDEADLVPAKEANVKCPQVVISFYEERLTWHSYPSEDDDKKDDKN
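Compound inhibition of the preformed complex between 50 nM HP1-beta and 50 nM biotinylated H3K9me3 peptide was read by AlphaScreen. Buffer was PBS pH 7.4 with 0.01% Tween-20. Incubations ran 30 min at room temperature, with 10 ug/mL donor/acceptor beads.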
G9a inh – inhibitors of human histone lysine methyltransferase G9a; G9a H3K9 monomethylation, AlphaScreen, 2 h; Potency, µM (titrated, usually from 102 µM), for inactives: at the highest dose activity, negative = inhibition, most hits filed as inhibitors; 8.8% of 350,000 active; note: potency is the fitted concentration of half-maximal effect; % is set by controls: 0 for no effect and ±100 for the full control effect; nearly all actives have a fitted effect of over 75% in size
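G9a (20 nM) was preincubated 15 min with compound, then reacted 2 h at room temperature with 500 nM biotin-H3K9 peptide and 20 µM SAM. Monomethyl-H3K9 detected by AlphaScreen using anti-H3K9me1 antibody.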
PI5P4K alpha inh – PI5P4K alpha (human) kinase inhibition; P48426; PI5P4Kalpha enzyme, ADP-Glo luminescence, 60 min; hits give low values; max response, %; 1.2% of 330,000 active; active = max response of -50% or lower; inconclusive = between -30% and -50%; inactive = -30% or higher; note: value at the top dose of about 77 µM; % is set by controls: 0 for no effect and ±100 for the full control effect
Target sequence (P48426 whole entry, looked up): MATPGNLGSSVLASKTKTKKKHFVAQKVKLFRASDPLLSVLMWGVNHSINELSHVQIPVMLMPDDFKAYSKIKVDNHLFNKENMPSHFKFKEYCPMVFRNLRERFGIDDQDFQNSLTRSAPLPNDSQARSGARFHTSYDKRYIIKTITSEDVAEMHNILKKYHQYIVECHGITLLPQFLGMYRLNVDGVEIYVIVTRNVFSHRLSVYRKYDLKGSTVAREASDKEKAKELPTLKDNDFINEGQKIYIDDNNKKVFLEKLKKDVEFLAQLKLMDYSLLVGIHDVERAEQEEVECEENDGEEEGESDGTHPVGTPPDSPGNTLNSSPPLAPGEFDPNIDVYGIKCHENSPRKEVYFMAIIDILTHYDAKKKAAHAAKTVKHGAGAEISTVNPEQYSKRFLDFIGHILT
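ADP-Glo luminescence end-point after a 60 min room-temperature kinase reaction. PI5P4Kalpha and substrate in HEPES pH 7.4 buffer with EGTA, 0.1% CHAPS and 5% DMSO; ATP at 5 microM final.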
JMJD2A Tudor inh – blocks the human JMJD2A Tudor domain; O75164; AlphaScreen JMJD2A-Tudor / H3K4me3 peptide binding; Potency, µM (highest dose often 114 µM), inactives show at the top dose activity change, negative = inhibition, usual class: inhibitors; 4.4% of 390,000 active; AID 504339; note: potency is the fitted concentration of half-maximal effect; % is set by controls: 0 for no effect and ±100 for the full control effect; nearly all actives have a fitted effect of over 50% in size
L3MBTL1 block – inhibitors of human L3MBTL1; Q9Y468; AlphaScreen L3MBTL1–H3K9me1 peptide binding; Potency, µM (doses to about 57.1 µM), for the others: at the top dose activity, negative = inhibition, actives largely listed as inhibitors; 0.66% of 230,000 active; AID 485360; note: potency is the fitted concentration of half-maximal effect; % is set by controls: 0 for no effect and ±100 for the full control effect; nearly all actives have a fitted effect of over 60% in size
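L3MBTL1 50 nM + b-AHA-H3(1-15)K9me1 75 nM, 30 min RT; compound added, 30 min RT; streptavidin donor/Ni-chelate acceptor beads 10 ug/mL each final, 30 min RT dark; AlphaScreen read.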
* marks the source's active call; other numbers are inactive results; ? = inconclusive; . = no result given; ! = not active in a repeat; [ ] = another dose, or the depositor's remark. The list is not random: actives were taken first. Their share in the collection is about 11%. Unless noted, calls come from the whole dose curve; as a rule, active = well fitted inhibition curve with a large enough effect; inconclusive = small, poorly fitted or top-dose-only effect; inactive = no such curve, though single readings can be large or run the other way.

SMILES	BAZ2B block	HP1b chromo inh	G9a inh	PI5P4K alpha inh	JMJD2A Tudor inh	L3MBTL1 block
O=C(NCCC1=CCCCC1)c1ccc2c(c1)N(Cc1ccc(Cl)cc1)C(=O)c1ccccc1S2(=O)=O	-16.6%	11.8%	-0.9%[59 µM]	.	-12.1%	.
Fc1ccc(-c2ccc(CNCc3ccccn3)o2)cc1	50.1µM*	15.0%	39.8µM*	-3.4	50.1µM*	-20.4%
Cc1occc1C(=O)N/N=C/c1ccc2c(c1)OCO2	-24.5%	39.6%	0.0%	-54.3*	-14.1%	.
COC(=O)c1cc(O)cc(OC)c1Oc1cc(C)cc(O)c1C(=O)O	8.91µM*	?	?	?	20µM*	.
CC(=O)c1ccc(NC(=O)c2cn(-c3ccccc3)nc2-c2ccc(Br)cc2)cc1	2.9%	27.3%	0.3%[59 µM]	.	-17.0%	.
CCS(=O)(=O)N1CCC2(CC1)OC(=O)C(C)=C2C(=O)NCc1ccccc1C	6.2%	13.2%	8.5%[59 µM]	.	-11.4%	.
CCN1/C(=C/C(C)=C/c2sc3ccccc3[n+]2CC)Sc2ccccc21	22.4µM*	?	17.8µM*	-50.4*!	17.8µM*	.
Cc1ccc(C(=O)O)cc1-n1c(C)ccc1-c1ccccc1	?	-5.3%	?	.	-30.7%	.
CCOc1ccc(NC(=O)c2ccc(NCC(=O)N3CCCCCC3)cc2)cc1	-0.1%	47.7%	25.1µM*	-1.7	-7.6%	15.1%
Cc1cc(C)nc(SC2CC(=O)N(c3ccc(Br)cc3)C2=O)n1 (stereo unspecified)	-15.0%	52.6%	39.8µM*	9.5	-2.1%	.
COc1ccc(SCC(CC(C)C)N2CCN(C)CCC2=O)cc1 (stereo unspecified)	.	7.7%	.	.	-20.0%	.
O=C(CSc1ccccn1)c1ccc(F)cc1	10.1%	0.6%	?	.	-14.7%	1.2%
CCN(c1ccccc1)S(=O)(=O)c1ccc(C(=O)Nc2nnc(COC)o2)cc1	56.2µM*	44.2%	4.7%	1.1	56.2µM*	11.1%
COc1ccc(C(c2nnnn2C(C)(C)C)N2CCN(c3nc4ccccc4s3)CC2)cc1OC (stereo unspecified)	79.4µM*	-11.1%	-40.9%	3.3	14.4%[11.4 µM]	-4.6%
COc1ccc(-c2nc3cnc(OC)nc3n(-c3ccccc3)c2=O)cc1	.	.	5.4%[0.501 µM]	.	.	.
Cc1cccc(Cn2cccc2CNS(=O)(=O)c2ccc(C)c(C)c2)c1	0.4%	28.1%	-26.3%[59 µM]	.	-5.0%	.
CC1COCC(C)N1C1=C(Cl)C(=O)c2ccccc2C1=O (stereo unspecified)	.	12.6µM*	.	-69.7*	3.16µM*	.
C=CCNC(=S)Nc1sc2c(c1C#N)CCCC2	-30.1%	0.9%	44.7µM*	-14.6	-5.8%	1.3%
COc1cc2c(cc1OC)CN(c1nc(CN3CCCC3)nc3sc(C)c(C)c13)CC2	79.4µM*	0.5%	35.5µM*	1.7	?	0.4%
Cc1ccc(CNC(=O)Cn2cc(S(=O)(=O)Cc3ccccc3F)c3ccccc32)cc1	-18.2%	23.5%	14.0%[59 µM]	.	-6.9%	.
CCOC(=O)N/N=C/C=C/c1ccccc1[N+](=O)[O-]	3.4%	-13.8%	-8.8%	-23.0	?	-1.6%
C1=CC2CC1CC2CN1CCN(Cc2ccccc2)CC1 (stereo unspecified)	23.0%	?	2µM*	0.4	1.12µM*	.
COc1cc2nc(N(C)CCCNC(=O)C3CCCO3)nc(N)c2cc1OC (stereo unspecified)	-2.9%	.	11.2µM*!	.	.	.
CSc1ccccc1OCc1cc(C(=O)N2CCN(c3ncccn3)CC2)no1	-27.2%	7.8%	56.2µM*	-4.9	?	.
CC1(C)CC2(CC(c3ccccc3F)c3ccc(O)c(O)c3O2)NC(=S)N1 (stereo unspecified)	44.7µM*	?	.	-56.0*	39.8µM*	-22.0%
SMILES	BAZ2B block	HP1b chromo inh	G9a inh	PI5P4K alpha inh	JMJD2A Tudor inh	L3MBTL1 block
O=C(COC(=O)C1C2CC3OC(=O)C1C3C2)Nc1ccccc1 (stereo unspecified)	7.3%	6.6%	50.1µM*	5.4	-4.1%	.
COc1cccc2c(N/N=C/c3ccc(O)c(O)c3)cc(C)nc12	?	56.6%	35.5µM*	-1.0	?	-9.3%
COCC(=O)Nc1nnc(-c2cccs2)s1	4.2%	25.7%	44.7µM*	-6.4	-7.8%	.
CSc1ccc(CNC(=O)c2ccc3c(c2)N(C)C(=O)C2CCCCN32)cc1 (stereo unspecified)	-20.7%	8.4%[57 µM]	-26.3%[59 µM]	.	-24.0%	.
CCCCC1=CC2=CC(=O)C(C)(OC(=O)c3cnc4ccccc4n3)C(=O)C2=CO1 (stereo unspecified)	79.4µM*	.	?	.	.	.
Cc1cccc(C(=O)Nc2cccc(OCc3cc(=O)n4cc(C)sc4n3)c2)c1	-0.7%	11.2%	-15.6%[59 µM]	.	-25.8%	.
CCCCNC1=CC(=O)C(=O)c2ccccc21	-37.3%	-0.3%	-0.7%	-1.0	-20.1%	-14.3%
O=C(NC(=S)Nc1ccc(N2CCCC2)cc1)c1ccc(F)cc1	11.2µM*	-14.8%	?	-3.6	?	.
COc1cc(/C=C2\SC(=S)N(c3cccnc3)C2=O)ccc1O	?	34.4%	-48.9%[59 µM]	-6.7	-30.5%	.
CCc1nnc2c3ccccc3nc(Nc3ccc(F)c(Cl)c3)n12	3.5%	37.9%	-0.1%[59 µM]	.	11.3%	.
C=C1CCN(c2ccc(C(=O)O)cc2[N+](=O)[O-])CC1	.	56.0%	.	-14.9	-14.3%	.
O=C(CSc1ncccn1)Nc1ccc2c(c1)OCO2	.	5.1%[57 µM]	.	-14.2	-17.9%	-6.6%
O=C(O)C1CCN(C(=O)c2ccccc2Cl)CC1	-1.9%	35.6%	2.6%[59 µM]	.	0.0%	.
CCCn1c(CCc2ccccc2)n[nH]c1=S	8.5%	16.3%	39.8µM*	0.9	4.47µM*	-2.0%
COC(=O)c1ccc(C(=O)OC)c(NC(=O)CSCC(=O)O)c1	0.6%	27.1%	.	-0.6	1.4%	4.9%
CCN1CCN(Cc2c(O)ccc3c(C)c(-c4ccccc4)c(=O)oc23)CC1	4.5%	27.1%[57 µM]	3.3%[59 µM]	.	1.0%	.
COc1ccc(S(=O)(=O)Nc2cc3c4c(c2)C(C)C(=O)N4CCC3)cc1OC (stereo unspecified)	9.0%	9.1%	44.7µM*	-2.7	-14.4%	2.8%
CN(C)/N=C/C=C1\CCC/C(=C\c2ccc(F)c(F)c2)C1=O	39.8µM*	?	?	-2.7	?	-22.7%[11.4 µM]
CCCCC(=O)NC(c1cccc([N+](=O)[O-])c1)c1ccc2cccnc2c1O (stereo unspecified)	.	48.8%	.	0.9	31.6µM*	.
COc1ccccc1OCCC(=O)OCC(=O)c1c(N)n(C)c(=O)n(C)c1=O	?	35.3%	50.1µM*	-3.5	-21.7%	.
CN1CCN(C(=O)C2CCCN(S(=O)(=O)c3ccc(Cl)cc3)C2)CC1 (stereo unspecified)	50.1µM*	?	10µM*	0.9	0.708µM*	.
COc1cccc(-n2ccn(CC(=O)Nc3ccccc3F)c(=O)c2=O)c1	0.3%	18.7%	-21.8%[59 µM]	.	-4.9%	.
CCN1C(=O)C=CC1=O	.	.	1µM*!	.	.	.
